Assay results published in PubChem BioAssay (EPA / NIEHS).
Where “and” joins values, the source holds several entries; their conditions need not be identical. Identical values can stand only once. Inconclusive results are not listed. A structure can be active in one record and inactive in another. Calls of active or inactive are those of the source. How the source made its calls: active means hit-call score of the fitted dose curve at least 0.9, where 1 is the maximum; inconclusive means response in the unintended direction; inactive means score below 0.9.

Columns and labels:
[1] = target: Estrogen receptor (Homo sapiens) + Estrogen receptor beta (Homo sapiens) (UniProt P03372+Q92731); assay: OT_ER_ERaERb_1440: Odyssey Thera (OT) 24-hour HEK293T Protein-Complementation Assay for Estrogen Receptor-alpha/-beta Homodimer (AID 2283356);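 further: heteromer of ER alpha and ER beta binding domains; hits raise reporter fluorescence and both agonists and antagonists give an increase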
Sequence of Estrogen receptor (Homo sapiens) + Estrogen receptor beta (Homo sapiens) (P03372 whole entry, looked up, the tested form may be a part): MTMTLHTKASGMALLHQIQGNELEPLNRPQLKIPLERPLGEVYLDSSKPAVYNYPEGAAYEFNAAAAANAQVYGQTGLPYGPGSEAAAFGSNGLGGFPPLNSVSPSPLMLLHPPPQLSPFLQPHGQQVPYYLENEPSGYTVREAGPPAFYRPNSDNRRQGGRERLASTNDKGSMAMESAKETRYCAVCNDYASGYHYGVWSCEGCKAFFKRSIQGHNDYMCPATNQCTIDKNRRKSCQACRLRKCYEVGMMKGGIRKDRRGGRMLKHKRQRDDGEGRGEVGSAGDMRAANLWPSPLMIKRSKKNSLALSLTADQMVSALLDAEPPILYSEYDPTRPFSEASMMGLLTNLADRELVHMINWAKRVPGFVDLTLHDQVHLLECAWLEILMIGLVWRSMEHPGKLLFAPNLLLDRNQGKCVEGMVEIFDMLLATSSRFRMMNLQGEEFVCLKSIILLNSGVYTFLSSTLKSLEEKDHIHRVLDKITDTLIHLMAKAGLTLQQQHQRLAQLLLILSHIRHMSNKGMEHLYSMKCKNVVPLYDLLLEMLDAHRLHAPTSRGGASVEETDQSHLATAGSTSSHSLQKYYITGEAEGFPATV
Sequence of Estrogen receptor (Homo sapiens) + Estrogen receptor beta (Homo sapiens) (Q92731 whole entry, looked up, the tested form may be a part): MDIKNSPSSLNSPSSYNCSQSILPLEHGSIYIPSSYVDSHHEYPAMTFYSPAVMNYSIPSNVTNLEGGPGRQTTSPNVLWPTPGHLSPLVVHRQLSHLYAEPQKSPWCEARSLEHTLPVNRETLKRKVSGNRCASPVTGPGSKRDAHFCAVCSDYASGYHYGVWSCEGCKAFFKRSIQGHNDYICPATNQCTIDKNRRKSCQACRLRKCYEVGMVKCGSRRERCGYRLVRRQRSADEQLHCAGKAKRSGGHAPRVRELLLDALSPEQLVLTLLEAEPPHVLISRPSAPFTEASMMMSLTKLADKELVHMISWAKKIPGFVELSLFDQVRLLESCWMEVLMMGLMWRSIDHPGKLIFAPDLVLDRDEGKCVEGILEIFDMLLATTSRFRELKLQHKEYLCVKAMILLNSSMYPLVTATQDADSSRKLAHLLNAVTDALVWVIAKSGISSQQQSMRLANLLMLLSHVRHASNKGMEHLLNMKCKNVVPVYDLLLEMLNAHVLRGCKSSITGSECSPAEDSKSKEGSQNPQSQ
Procedure, shortened: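 Readout: mean fluorescence intensity in nucleus (agonists) or nucleus plus cytoplasm (antagonists), read by laser scanning cytometer after 24 h compound exposure of HEK293T cells carrying ERα/ERβ LBD fragment-complementation constructs; DMSO baseline.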

[2] = target: Estrogen receptor beta (Homo sapiens) (UniProt Q92731); assay: OT_ER_ERbERb_0480: Odyssey Thera (OT) 8-hour HEK293T Protein-Complementation Assay for Estrogen Receptor-beta/-beta Homodimer (AID 2283357);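 further: active means signal gain over DMSO baseline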
Sequence of Estrogen receptor beta (Homo sapiens) (Q92731 whole entry, looked up, the tested form may be a part): as above
Procedure, shortened: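 Cells (HEK293T, stable ER-beta LBD PCA pair) are treated 8 hours, fixed and Draq5-stained; signal is fluorescence intensity increase relative to vehicle, fitted in the gain direction.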

[3] = target: rat Mineralocorticoid Receptor (MR), Nr3c2 (gene 25672) (UniProt P22199); assay: NVS_NR_rMR: NovaScreen (NVS) Nuclear Receptor Binding Assay for rat Mineralocorticoid Receptor (MR) (AID 2283355)
Sequence of rat Mineralocorticoid Receptor (MR), Nr3c2 (gene 25672) (P22199 whole entry, looked up): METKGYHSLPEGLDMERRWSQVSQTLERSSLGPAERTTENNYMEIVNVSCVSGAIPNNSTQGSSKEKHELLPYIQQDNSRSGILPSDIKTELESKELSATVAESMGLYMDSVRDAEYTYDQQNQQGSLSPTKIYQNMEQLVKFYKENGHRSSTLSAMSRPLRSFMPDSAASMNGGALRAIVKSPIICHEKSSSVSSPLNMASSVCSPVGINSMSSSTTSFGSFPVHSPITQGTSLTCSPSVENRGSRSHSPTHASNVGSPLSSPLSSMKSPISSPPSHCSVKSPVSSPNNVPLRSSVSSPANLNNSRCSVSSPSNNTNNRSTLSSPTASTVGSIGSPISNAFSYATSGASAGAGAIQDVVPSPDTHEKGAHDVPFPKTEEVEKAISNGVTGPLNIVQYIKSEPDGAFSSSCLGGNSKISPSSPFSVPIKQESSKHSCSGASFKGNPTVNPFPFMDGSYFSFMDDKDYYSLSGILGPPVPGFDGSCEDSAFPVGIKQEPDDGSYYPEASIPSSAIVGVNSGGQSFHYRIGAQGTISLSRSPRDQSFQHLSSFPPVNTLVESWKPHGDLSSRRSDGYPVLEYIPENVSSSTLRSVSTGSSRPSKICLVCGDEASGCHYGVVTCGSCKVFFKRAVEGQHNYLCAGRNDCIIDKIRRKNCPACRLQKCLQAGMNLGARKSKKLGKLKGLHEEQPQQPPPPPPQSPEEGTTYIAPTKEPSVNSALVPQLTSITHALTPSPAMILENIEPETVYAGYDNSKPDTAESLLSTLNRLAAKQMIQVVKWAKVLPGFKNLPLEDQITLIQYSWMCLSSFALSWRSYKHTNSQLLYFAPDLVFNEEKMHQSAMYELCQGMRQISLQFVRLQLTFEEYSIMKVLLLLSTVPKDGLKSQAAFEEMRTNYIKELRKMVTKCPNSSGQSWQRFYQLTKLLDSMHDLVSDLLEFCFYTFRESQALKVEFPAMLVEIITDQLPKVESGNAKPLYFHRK
Procedure, shortened: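 Adrenalectomized rat brain supernatant was dosed with test chemical, then radioligand binding was measured by scintillation counting at 24 h. Initial testing ran in duplicate at 25 uM, followed by concentration series for actives.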

[4] = target: human Peroxisome Proliferator-activated Receptor alpha (PPARa), PPARA (gene 5465) (UniProt Q07869); assay: NVS_NR_hPPARa: NovaScreen (NVS) Nuclear Receptor Binding Assay for human Peroxisome Proliferator-activated Receptor alpha (PPARa) (AID 2283359);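 further: activity means loss of TR-FRET signal versus DMSO baseline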
Sequence of human Peroxisome Proliferator-activated Receptor alpha (PPARa), PPARA (gene 5465) (Q07869 whole entry, looked up): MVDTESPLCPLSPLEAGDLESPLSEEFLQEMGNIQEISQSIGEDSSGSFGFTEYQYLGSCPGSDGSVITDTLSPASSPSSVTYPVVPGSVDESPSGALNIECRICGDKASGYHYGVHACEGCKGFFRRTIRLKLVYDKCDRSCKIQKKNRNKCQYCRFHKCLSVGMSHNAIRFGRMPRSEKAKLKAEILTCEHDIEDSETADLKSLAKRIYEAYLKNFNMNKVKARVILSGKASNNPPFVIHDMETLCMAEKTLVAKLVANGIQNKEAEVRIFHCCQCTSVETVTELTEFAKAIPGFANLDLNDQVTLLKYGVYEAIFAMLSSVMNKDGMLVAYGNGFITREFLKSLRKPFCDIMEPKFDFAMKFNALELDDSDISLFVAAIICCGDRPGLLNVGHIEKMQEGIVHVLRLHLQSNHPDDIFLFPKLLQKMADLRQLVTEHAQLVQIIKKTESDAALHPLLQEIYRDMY
Procedure, shortened: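 Chemicals were first screened in duplicate at 25 uM, and active ones were retested across concentration series. Binding was monitored by TR-FRET one hour after dosing, with decreased signal against DMSO counted as activity.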

PGR (gene 5241) = PGR (gene 5241) (UniProt P06401); assay: NVS_NR_hPR: NovaScreen (NVS) Nuclear Receptor Binding Assay for human Progestron Receptor (PR) (AID 2283360);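 further: active means loss of bound radioligand signal versus DMSO baseline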
Procedure, shortened: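 Cell-free radioligand binding using receptor protein extracted from T47D cells, read by scintillation counting 18 hours after dosing. Loss of signal relative to DMSO baseline indicates displacement; primary screen single concentration 25 uM in duplicate, actives followed in concentration series.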

[5] = target: Glucocorticoid receptor (Homo sapiens) (UniProt P04150); assay: NVS_NR_hGR: NovaScreen (NVS) Nuclear Receptor Binding Assay for human Glucocorticoid Receptor (GR) (AID 2283363);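 on AC50: activity is loss of specific radioligand binding signal relative to DMSO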
Sequence of Glucocorticoid receptor (Homo sapiens) (P04150 whole entry, looked up): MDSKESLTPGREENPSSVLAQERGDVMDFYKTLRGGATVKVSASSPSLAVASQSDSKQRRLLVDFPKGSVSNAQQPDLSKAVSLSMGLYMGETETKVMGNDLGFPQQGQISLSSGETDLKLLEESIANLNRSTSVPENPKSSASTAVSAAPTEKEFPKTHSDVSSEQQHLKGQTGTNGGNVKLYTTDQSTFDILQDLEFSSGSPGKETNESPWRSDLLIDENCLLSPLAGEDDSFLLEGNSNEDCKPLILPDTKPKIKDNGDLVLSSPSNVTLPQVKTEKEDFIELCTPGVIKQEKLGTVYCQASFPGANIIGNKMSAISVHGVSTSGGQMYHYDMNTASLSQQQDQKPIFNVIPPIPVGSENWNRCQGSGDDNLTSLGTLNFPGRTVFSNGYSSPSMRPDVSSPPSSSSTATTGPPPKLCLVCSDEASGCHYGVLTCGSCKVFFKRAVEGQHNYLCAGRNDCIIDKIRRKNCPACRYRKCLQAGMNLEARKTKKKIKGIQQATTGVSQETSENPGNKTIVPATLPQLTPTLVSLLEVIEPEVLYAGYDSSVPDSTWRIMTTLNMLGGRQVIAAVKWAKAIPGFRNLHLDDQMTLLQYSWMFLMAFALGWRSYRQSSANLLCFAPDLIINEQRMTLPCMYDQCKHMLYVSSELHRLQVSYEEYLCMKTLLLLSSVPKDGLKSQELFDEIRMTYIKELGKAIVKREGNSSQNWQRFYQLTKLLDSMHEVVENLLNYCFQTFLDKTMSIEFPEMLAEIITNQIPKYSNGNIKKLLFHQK
Procedure, shortened: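 Competitive displacement of a labelled ligand was measured on cell-free receptor preparations after 16 h exposure. Initial testing used 25 uM in duplicate with plate controls; confirmed actives went into concentration series.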

[6] = target: Nuclear receptor subfamily 1 group I member 2 (Homo sapiens) (UniProt O75469); assay: NVS_NR_hPXR: NovaScreen (NVS) Nuclear Receptor Binding Assay for human Pregnane X Receptor (PXR) (AID 2283365);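 further: a drop in FRET signal versus DMSO baseline means the compound binds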
Sequence of Nuclear receptor subfamily 1 group I member 2 (Homo sapiens) (O75469 whole entry, looked up): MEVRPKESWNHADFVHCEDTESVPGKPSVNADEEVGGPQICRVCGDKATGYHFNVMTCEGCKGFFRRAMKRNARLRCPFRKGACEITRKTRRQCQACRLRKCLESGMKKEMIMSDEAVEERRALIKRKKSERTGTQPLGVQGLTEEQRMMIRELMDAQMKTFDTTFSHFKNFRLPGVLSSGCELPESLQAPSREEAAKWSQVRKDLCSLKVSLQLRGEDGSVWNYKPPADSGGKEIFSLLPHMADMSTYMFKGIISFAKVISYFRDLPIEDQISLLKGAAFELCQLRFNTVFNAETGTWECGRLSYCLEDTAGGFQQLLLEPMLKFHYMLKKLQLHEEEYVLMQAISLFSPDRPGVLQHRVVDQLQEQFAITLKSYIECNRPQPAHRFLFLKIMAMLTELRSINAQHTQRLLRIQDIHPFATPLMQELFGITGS
Procedure, shortened: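 TR-FRET signal read at 2 h in a cell-free human PXR binding format. DMSO served as negative control and baseline; activity scored as signal loss. Single-concentration duplicate screen (25 uM), then concentration-response follow-up.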

[7] = target: human Thyroid Receptor Alpha (TRa), THRA (gene 7067) (UniProt P10827); assay: NVS_NR_hTRa_Antagonist: NovaScreen (NVS) Nuclear Receptor Binding Assay for human Thyroid Receptor Alpha Antagonism (TRa) (AID 2283362);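 further: activity is loss of signal relative to DMSO baseline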
Sequence of human Thyroid Receptor Alpha (TRa), THRA (gene 7067) (P10827 whole entry, looked up): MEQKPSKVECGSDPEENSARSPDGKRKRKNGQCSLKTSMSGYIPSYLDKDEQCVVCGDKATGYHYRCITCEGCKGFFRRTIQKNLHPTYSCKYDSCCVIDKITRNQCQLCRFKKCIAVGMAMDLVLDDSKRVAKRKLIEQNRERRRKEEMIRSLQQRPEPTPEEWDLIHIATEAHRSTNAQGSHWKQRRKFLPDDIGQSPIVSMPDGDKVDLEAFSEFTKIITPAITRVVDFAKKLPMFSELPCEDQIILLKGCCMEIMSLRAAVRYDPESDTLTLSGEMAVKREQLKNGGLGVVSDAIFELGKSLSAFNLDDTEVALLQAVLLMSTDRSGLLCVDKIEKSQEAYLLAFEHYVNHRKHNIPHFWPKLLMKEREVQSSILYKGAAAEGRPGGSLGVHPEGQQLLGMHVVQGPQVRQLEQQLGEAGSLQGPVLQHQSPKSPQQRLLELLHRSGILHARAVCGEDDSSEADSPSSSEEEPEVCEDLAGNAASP
Procedure, shortened: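 AlphaLISA chemiluminescent immunoassay readout, taken 1 h post-dosing in a cell-free system with extracted protein. Activity was scored as signal loss against DMSO negative control, from duplicate single-concentration (25 uM) testing followed by concentration-response follow-up.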

[8] = target: Retinoic acid receptor alpha (Homo sapiens) (UniProt P10276); assay: NVS_NR_hRAR_Antagonist: NovaScreen (NVS) Nuclear Receptor Binding Assay for human Retinoic Acid Alpha Receptor Antagonism (RAR) (AID 2283358)
Sequence of Retinoic acid receptor alpha (Homo sapiens) (P10276 whole entry, looked up): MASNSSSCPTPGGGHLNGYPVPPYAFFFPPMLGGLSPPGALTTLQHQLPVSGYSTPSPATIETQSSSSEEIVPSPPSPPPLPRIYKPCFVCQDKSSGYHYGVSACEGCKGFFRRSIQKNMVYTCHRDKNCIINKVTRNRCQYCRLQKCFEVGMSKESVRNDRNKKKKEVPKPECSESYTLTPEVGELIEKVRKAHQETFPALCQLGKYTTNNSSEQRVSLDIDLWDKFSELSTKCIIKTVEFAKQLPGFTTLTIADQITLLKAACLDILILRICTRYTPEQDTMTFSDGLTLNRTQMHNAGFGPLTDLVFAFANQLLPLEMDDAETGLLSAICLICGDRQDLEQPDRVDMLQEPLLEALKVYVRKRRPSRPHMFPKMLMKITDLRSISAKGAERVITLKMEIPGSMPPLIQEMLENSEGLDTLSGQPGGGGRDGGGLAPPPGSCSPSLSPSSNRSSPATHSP
Procedure, shortened: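 TR-FRET, cell-free, antagonist format; 2 h incubation after dosing; DMSO = baseline; signal loss fitted; 25 uM duplicate primary, then conc. series.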

CC(C)CCCC(C)(C)O
outcome [1]: inactive

CC(C)N(c1ccccc1)C(C)C
outcome [1]: inactive
outcome [2]: inactive

[Na+]
outcome [1]: inactive
outcome [2]: inactive

COc1cc(OC)c2ccc(=O)oc2c1
outcome [1]: inactive
outcome [2]: inactive

O=C(O)CS
outcome [1]: inactive
outcome [2]: inactive

CCCc1ccc(O)cc1
AC50 [1]: 43 µM (active)
AC50 [2]: 33.4 µM (active)

CCCc1ccc(N)cc1
outcome [1]: inactive
outcome [2]: inactive

CCCO
outcome [1]: inactive
outcome [2]: inactive

CCCCOCCOCCOCCO
outcome [1]: inactive
outcome [2]: inactive

C#C[C@]1(O)CC[C@H]2[C@@H]3CCc4cc(O)ccc4[C@H]3CC[C@@]21C
AC50 [3]: 3.63 µM (active)
outcome [4]: inactive
AC50 (PGR (gene 5241)): 0.221 µM (active)
AC50 [5]: 304 nM (active) and 305 nM (active) and 1.43 µM (active)

Cc1cccc(O)c1
outcome [1]: inactive
outcome [2]: inactive

CC12CCC(C1)C(C)(C)C2O (stereo not given)
outcome [1]: inactive
outcome [2]: inactive

CCCC[N+](C)(CCCC)CCCC
outcome [1]: inactive
outcome [2]: inactive

CNC(=C[N+](=O)[O-])NCCSCc1ccc(CN(C)C)o1
outcome [1]: inactive
outcome [2]: inactive

OC[C@H]1O[C@@H](O[C@H]2[C@H](O)[C@@H](O)[C@H](O)O[C@@H]2CO)[C@H](O)[C@@H](O)[C@H]1O
outcome [1]: inactive
outcome [2]: inactive

CCCCCCCCOS(=O)(=O)O
outcome [1]: inactive
outcome [2]: inactive

c1ccc(Cc2ccccc2)cc1
outcome [1]: inactive

CCc1cccc(O)c1
outcome [1]: inactive
outcome [2]: inactive

CC1COC(=O)O1 (stereo not given)
outcome [1]: inactive

COC(=O)c1cccc(C(=O)OC)c1
outcome [1]: inactive

CCCO[Si](OCCC)(OCCC)OCCC
outcome [1]: inactive
outcome [2]: inactive

C=CC(C)CCCC(C)(C)O (stereo not given)
outcome [1]: inactive

COc1ccc2[nH]cc(CCNC(C)=O)c2c1
outcome [1]: inactive
outcome [2]: inactive

CC(C)(CO)CO
outcome [1]: inactive

CC(=O)CC(=O)N(C)C
outcome [1]: inactive
outcome [2]: inactive

C[C@]12CC[C@@H]3c4ccc(O)cc4CC[C@H]3[C@@H]1CC[C@@H]2O
AC50 [3]: 4.96 µM (active)
AC50 [5]: 384 nM (active) and 359 nM (active)
outcome [5]: inactive
outcome [6]: inactive

CCCCOCCOCCO
outcome [1]: inactive

CCCCCCCCCOS(=O)(=O)O
outcome [1]: inactive
outcome [2]: inactive

CCCCCCC(C)O (stereo not given)
outcome [1]: inactive
outcome [2]: inactive

CC(O)CN (stereo not given)
outcome [1]: inactive
outcome [2]: inactive

COC(=O)c1ccc(C(=O)OC)cc1
outcome [1]: inactive
outcome [2]: inactive

CCCCCCCC(=O)N(C)C
outcome [1]: inactive
outcome [2]: inactive

FC(F)(F)c1ccc(Cl)c(Cl)c1
outcome [1]: inactive
outcome [2]: inactive

CC(=O)OC(C)(C)C
outcome [1]: inactive
outcome [2]: inactive

CC(=O)C1=C(C)[C@@H]2C[C@@]3(C1)[C@H](C)CC[C@H]3C2(C)C
AC50 [1]: 58.1 µM (active)
AC50 [2]: 12.8 µM (active)
outcome [4]: inactive

CCC(C)C1CCCCC1=O (stereo not given)
outcome [1]: inactive
outcome [2]: inactive

CN1CCc2cccc3c2[C@H]1Cc1ccc(O)c(O)c1-3
AC50 [1]: 4.59 µM (active)
outcome [2]: inactive
AC50 [4]: 0.279 µM (active)
outcome [5]: inactive
AC50 [6]: 0.26 µM (active)

CCCCCCCCCO
outcome [1]: inactive
outcome [2]: inactive

O=S(=O)(O)c1cc(S(=O)(=O)O)c2c(N=Nc3ccccc3)c(O)ccc2c1
outcome [1]: inactive
outcome [2]: inactive
outcome [7]: inactive

CCOCC(C)O (stereo not given)
outcome [1]: inactive
outcome [2]: inactive

CCCCCCCCOC(=O)c1ccc(O)cc1
AC50 [1]: 24 µM (active)
AC50 [2]: 8.39 µM (active)
outcome [8]: inactive
outcome [5]: inactive

C1CCCNCC1
outcome [1]: inactive
outcome [2]: inactive
outcome [4]: inactive

CCCCCCCCCCCCN1CCOCC1
AC50 [1]: 68 µM (active)
outcome [2]: inactive
outcome [7]: inactive
outcome [6]: inactive

CCCCC(CC)COCCO (stereo not given)
outcome [1]: inactive
outcome [2]: inactive
outcome [4]: inactive
outcome [7]: inactive

OCC=Cc1ccccc1
outcome [1]: inactive
outcome [2]: inactive

COc1ccccc1O
outcome [1]: inactive
outcome [2]: inactive

C=CCCCCCCCCC(=O)OCC
outcome [1]: inactive
outcome [2]: inactive

CCCC1CCC(=O)CC1
outcome [1]: inactive
outcome [2]: inactive
